PubChem BioAssay AID1159580 (chemical genetic matrix, 2015)
“And” between values parts separate entries of the source, which are not always exact repeats. Identical values can stand only once. Hit rate of the full screen: of about 5,500 compounds, about 2,000 (36%) were called active. Roughly 18% stayed inconclusive and do not appear here. Cut-off read from the data, not from the text of the source: active = normalized growth mostly below about 0.91 (no sharp cut-off); inconclusive = no clear call, values can overlap the other calls; inactive = mostly above about 0.92. Some of the results follow.

Assay: chemical genetic growth profiling, strain panel (AID 1159580);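 note: tested at 20 µM; growth read once vehicle control cultures reached saturation at 30 °C; 1 = growth at the plate median or of vehicle wells; lower values mean less growth of the strain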
Conditions: S. cerevisiae deletion strains, growth OD

Measured: normalized growth

CC(C)c1c(O)ccc2c1CCC1[C@@](C)(C=O)CCC[C@]21C (stereo partly specified)
inactive: locus YAL021C, strain ccr4, active compounds read low 0.984 | locus YAL026C, strain drs2, active compounds read low 0.93 | locus YBR171W, strain sec66, active compounds read low 0.97 | locus YBR279W, strain paf1, active compounds read low 0.955 | locus YCL061C, strain MRC1, active compounds read low 1 | locus YCL069W, strain vba3, active compounds read low 1.01 | locus YCR088W, strain abp1, active compounds read low 0.996 | locus YDL005C, strain med2, active compounds read low 1.01 | locus YDL040C, strain nat1, active compounds read low 1.01 | locus YDR001C, strain nth1, active compounds read low 1.01 | locus YDR069C, strain doa4, active compounds read low 0.923 | locus YDR334W, strain swr1, active compounds read low 1.01 | locus YDR335W, strain msn5, active compounds read low 0.987 | locus YEL037C, strain rad23, active compounds read low 1 | locus YEL061C, strain CIN8 (second series), active compounds read low 0.99 | locus YER111C, strain swi4, active compounds read low 0.999 | locus YER155C, strain BEM2 (second series), active compounds read low 1 | locus YFR010W, strain ubp6, active compounds read low 1 | locus YGL167C, strain pmr1, active compounds read low 0.945 | locus YGL173C, strain kem1, active compounds read low 1.01 | locus YGL227W, strain vid30, active compounds read low 0.997 | locus YGL240W, strain doc1, active compounds read low 0.926 | locus YGL253W, strain hxk2, active compounds read low 0.96 | locus YHR013C, strain ard1, active compounds read low 1.14 | locus YHR142W, strain chs7, active compounds read low 0.899 | locus YJL092W, strain hpr5, active compounds read low 0.995 | locus YJL115W, strain asf1, active compounds read low 1.02 | locus YJL154C, strain vps35, active compounds read low 1.02 | locus YJR066W, strain TOR1, active compounds read low 0.826 | locus YKL009W, strain mrt4, active compounds read low 0.998 | locus YKL068W, active compounds read low 0.969 | locus YKL160W, strain elf1, active compounds read low 0.915 | locus YKR026C, strain gcn3, active compounds read low 1 | locus YKR091W, strain srl3, active compounds read low 1.01 | locus YLL001W, strain dnm1, active compounds read low 0.964 | locus YLR357W, strain rsc2, active compounds read low 1.11 | locus YLR370C, strain arc18, active compounds read low 1.01 | locus YLR384C, strain iki3, active compounds read low 1.02 | locus YMR058W, strain fet3, active compounds read low 0.991 | locus YMR125W, strain sto1, active compounds read low 1.01 | locus YMR129W, active compounds read low 0.972 | locus YMR231W, strain pep5, active compounds read low 1.04 | locus YNL183C, strain NPR1, active compounds read low 0.83 | locus YNL209W, strain ssb2, active compounds read low 0.959 | locus YNL248C, strain rpa49, active compounds read low 1.04 | locus YNL322C, strain KRE1 (second series), active compounds read low 1.02 | locus YNR049C, strain mso1, active compounds read low 1.01 | locus YOL012C, strain htz1 1.05 | locus YOR080W, strain dia2, active compounds read low 0.996 | locus YOR290C, strain snf2, active compounds read low 0.909 | locus YPL078C, strain atp4, active compounds read low 0.996 | locus YPL106C, strain sse1, active compounds read low 0.94 | locus YPR141C, strain kar3, active compounds read low 0.999
active: locus YAL030W, strain snc1, active compounds read low 0.79 | locus YBL061C, strain skt5, active compounds read low 0.833 | locus YBR009C, strain hhf1, active compounds read low 0.476 | locus YBR021W, strain FUR4, active compounds read low 0.476 | locus YBR023C, strain chs3, active compounds read low 0.821 | locus YBR229C, strain ROT2, active compounds read low 0.713 | locus YBR231C, strain swc5, active compounds read low 0.722 | locus YCL011C, strain gbp2, active compounds read low 0.783 | locus YCL016C, strain dcc1, active compounds read low 0.803 | locus YCL029C, strain bik1, active compounds read low 0.52 | locus YDL035C, strain GPR1, active compounds read low 0.425 | locus YDL074C, strain BRE1, active compounds read low 0.12 | locus YDL101C, strain DUN1, active compounds read low 0.517 | locus YDL185W, strain tfp1, active compounds read low 0.469 | locus YDL192W, strain arf1, active compounds read low 0.246 | locus YDR101C, strain arx1, active compounds read low 0.631 | locus YDR137W, strain rgp1, active compounds read low 0.237 | locus YDR159W, strain sac3, active compounds read low 0.54 | locus YDR162C, strain NBP2, active compounds read low 0.171 | locus YDR195W, strain ref2 0.431 | locus YDR297W, strain sur2, active compounds read low 0.772 | locus YDR318W, strain mcm21, active compounds read low 0.35 | locus YDR388W, active compounds read low 0.732 | locus YDR392W, strain spt3, active compounds read low 0.415 | locus YDR502C, strain sam2, active compounds read low 0.35 | locus YEL003W, strain gim4, active compounds read low 0.834 | locus YER016W, strain bim1, active compounds read low 0.789 | locus YER110C, active compounds read low 0.853 | locus YER155C, strain BEM2, active compounds read low 0.0936 | locus YER167W, strain BCK2, active compounds read low 0.336 | locus YGL078C, strain dbp3, active compounds read low 0.886 | locus YGL086W, strain mad1, active compounds read low 0.274 | locus YGL248W, strain PDE1, active compounds read low 0.36 | locus YGR078C, strain PAC10, active compounds read low 0.303 | locus YGR135W, strain pre9, active compounds read low 0.601 | locus YGR252W, strain gcn5, active compounds read low 0.248 | locus YHR030C, strain SLT2, active compounds read low 0.756 | locus YHR079C, strain IRE1 (second series), active compounds read low 0.579 | locus YHR079C, strain IRE1, active compounds read low 0.791 | locus YHR094C, strain hxt1, active compounds read low 0.392 | locus YHR129C, strain ARP1, active compounds read low 0.143 | locus YHR200W, strain rpn10, active compounds read low 0.578 | locus YIL066C, strain RNR3, active compounds read low 0.303 | locus YIL073C, strain SPO22, active compounds read low 0.554 | locus YIL125W, strain kgd1, active compounds read low 0.621 | locus YIR030C, strain dcg1, active compounds read low 0.607 | locus YJL095W, strain BCK1 (second series), active compounds read low 0.35 | locus YJL095W, strain BCK1, active compounds read low 0.0842 and 0.826 | locus YJL129C, strain trk1, active compounds read low 0.505 | locus YJL134W, strain LCB3, active compounds read low 0.729 | locus YJL164C, strain tpk1, active compounds read low 0.578 | locus YJL166W, strain qcr8, active compounds read low 0.643 | locus YJL168C, strain set2, active compounds read low 0.921 | locus YJL187C, strain SWE1 (second series), active compounds read low 0.346 | locus YJR075W, strain HOC1, active compounds read low 0.482 | locus YKL085W, strain MDH1 (second series), active compounds read low 0.583 | locus YKL085W, strain MDH1, active compounds read low 0.583 | locus YKL190W, strain CNB1, active compounds read low 0.154 | locus YKR001C, strain vps1, active compounds read low 0.0888 | locus YLL026W, active compounds read low 0.79 | locus YLL041C, strain sdh2, active compounds read low 0.895 | locus YLR027C, strain aat2, active compounds read low 0.653 | locus YLR039C, strain RIC1, active compounds read low 0.148 | locus YLR058C, strain SHM2, active compounds read low 0.352 | locus YLR102C, strain apc9, active compounds read low 0.432 | locus YLR113W, strain HOG1, active compounds read low 0.782 | locus YLR221C, strain rsa3, active compounds read low 0.692 | locus YLR258W, strain gsy2, active compounds read low 0.768 | locus YLR262C, strain YPT6 (second series), active compounds read low 0.255 | locus YLR262C, strain YPT6, active compounds read low 0.219 | locus YLR268W, strain sec22, active compounds read low 0.411 | locus YLR320W, strain mms22, active compounds read low 0.62 | locus YLR330W, strain CHS5, active compounds read low 0.228 | locus YLR342W, strain FKS1 (second series), active compounds read low 0.208 | locus YLR342W, strain FKS1, active compounds read low 0.774 | locus YLR371W, strain rom2, active compounds read low 0.317 | locus YLR418C, strain cdc73, active compounds read low 0.137 | locus YML016C, strain PPZ1, active compounds read low 0.8 | locus YML032C, strain rad52, active compounds read low 0.467 | locus YML120C, strain ndi1, active compounds read low 0.465 | locus YML124C, strain tub3, active compounds read low 0.507 | locus YMR078C, strain ctf18, active compounds read low 0.422 | locus YMR205C, strain PFK2, active compounds read low 0.617 | locus YMR223W, strain ubp8, active compounds read low 0.429 | locus YMR307W, strain GAS1, active compounds read low 0.306 | locus YNL067W, strain RPL9B, active compounds read low 0.583 | locus YNL071W, strain lat1, active compounds read low 0.424 | locus YNL233W, strain BNI4, active compounds read low 0.172 | locus YNL250W, strain rad50, active compounds read low 0.868 | locus YNL271C, strain bni1, active compounds read low 0.875 | locus YNL298W, strain CLA4, active compounds read low 0.847 | locus YNL307C, strain MCK1, active compounds read low 0.0743 | locus YNL322C, strain KRE1, active compounds read low 0.333 | locus YNR052C, strain pop2, active compounds read low 0.53 | locus YOL006C, strain TOP1, active compounds read low 0.396 | locus YOL147C, strain pex11, active compounds read low 0.205 | locus YOR001W, strain rrp6, active compounds read low 0.857 | locus YOR061W, strain CKA2, active compounds read low 0.689 | locus YOR069W, strain VPS5, active compounds read low 0.668 | locus YOR070C, strain gyp1, active compounds read low 0.598 | locus YOR083W, strain WHI5, active compounds read low 0.822 | locus YOR106W, strain vam3, active compounds read low 0.563 | locus YOR136W, strain idh2, active compounds read low 0.559 | locus YOR144C, strain elg1, active compounds read low 0.48 | locus YOR184W, strain ser1, active compounds read low 0.153 | locus YOR231W, strain MKK1, active compounds read low 0.784 | locus YOR265W, strain rbl2, active compounds read low 0.88 | locus YOR270C, strain vph1, active compounds read low 0.739 | locus YOR316C, strain cot1, active compounds read low 0.49 | locus YPL051W, strain arl3, active compounds read low 0.769 | locus YPL055C, strain LGE1, active compounds read low 0.147 | locus YPL240C, strain hsp82, active compounds read low 0.626 | locus YPL241C, strain CIN2, active compounds read low 0.487 | locus YPL256C, strain CLN2, active compounds read low 0.814 | locus YPR119W, strain clb2, active compounds read low 0.305 | locus YPR163C, strain tif3, active compounds read low 0.345 | locus YPR167C, strain met16, active compounds read low 0.314 | strain wtn01, active compounds read low 0.304
